Rows were chosen to be rich in hits. Some 12% of all compounds tested hit in one or more screens of this group.
HP1b binding inh: HTS for Inhibitors of HP1-beta Chromodomain Interactions with Methylated Histone Tails; Chromobox protein homolog 1 (Homo sapiens), P83916; AlphaScreen HP1-beta / biotin-H3K9me3 peptide binding; Potency, µM (titrated, usually from 114 µM), for inactives: at the highest dose activity change, negative = inhibition, hits mostly inhibitors; 390,000 tested, 0.56% active; AID 540317, 2011; further: nearly all actives have a fitted effect of over 70% in size
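HP1-beta protein (50 nM final) preincubated 30 min at room temperature with biotinylated H3(1-18)K9me3 peptide (50 nM) in PBS pH 7.4, 0.01% Tween-20, then compound added for 30 min. AlphaScreen streptavidin donor/nickel chelate acceptor beads (10 ug/mL final), 30 min dark, luminescence read.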
BAZ2B block: qHTS Assay for Inhibitors of BAZ2B; 360,000 tested, 4.4% active; Potency, µM (series often up to 114 µM), for inactives: top-dose activity change, negative = inhibition, hits mostly inhibitors; AlphaScreen BAZ2B-H3K14Ac peptide displacement; further: on the % scale 0 is the no-effect control and ±100 the full control effect; nearly all actives have a fitted effect of over 60% in size
Target sequence (Q9UIF8 whole entry, looked up): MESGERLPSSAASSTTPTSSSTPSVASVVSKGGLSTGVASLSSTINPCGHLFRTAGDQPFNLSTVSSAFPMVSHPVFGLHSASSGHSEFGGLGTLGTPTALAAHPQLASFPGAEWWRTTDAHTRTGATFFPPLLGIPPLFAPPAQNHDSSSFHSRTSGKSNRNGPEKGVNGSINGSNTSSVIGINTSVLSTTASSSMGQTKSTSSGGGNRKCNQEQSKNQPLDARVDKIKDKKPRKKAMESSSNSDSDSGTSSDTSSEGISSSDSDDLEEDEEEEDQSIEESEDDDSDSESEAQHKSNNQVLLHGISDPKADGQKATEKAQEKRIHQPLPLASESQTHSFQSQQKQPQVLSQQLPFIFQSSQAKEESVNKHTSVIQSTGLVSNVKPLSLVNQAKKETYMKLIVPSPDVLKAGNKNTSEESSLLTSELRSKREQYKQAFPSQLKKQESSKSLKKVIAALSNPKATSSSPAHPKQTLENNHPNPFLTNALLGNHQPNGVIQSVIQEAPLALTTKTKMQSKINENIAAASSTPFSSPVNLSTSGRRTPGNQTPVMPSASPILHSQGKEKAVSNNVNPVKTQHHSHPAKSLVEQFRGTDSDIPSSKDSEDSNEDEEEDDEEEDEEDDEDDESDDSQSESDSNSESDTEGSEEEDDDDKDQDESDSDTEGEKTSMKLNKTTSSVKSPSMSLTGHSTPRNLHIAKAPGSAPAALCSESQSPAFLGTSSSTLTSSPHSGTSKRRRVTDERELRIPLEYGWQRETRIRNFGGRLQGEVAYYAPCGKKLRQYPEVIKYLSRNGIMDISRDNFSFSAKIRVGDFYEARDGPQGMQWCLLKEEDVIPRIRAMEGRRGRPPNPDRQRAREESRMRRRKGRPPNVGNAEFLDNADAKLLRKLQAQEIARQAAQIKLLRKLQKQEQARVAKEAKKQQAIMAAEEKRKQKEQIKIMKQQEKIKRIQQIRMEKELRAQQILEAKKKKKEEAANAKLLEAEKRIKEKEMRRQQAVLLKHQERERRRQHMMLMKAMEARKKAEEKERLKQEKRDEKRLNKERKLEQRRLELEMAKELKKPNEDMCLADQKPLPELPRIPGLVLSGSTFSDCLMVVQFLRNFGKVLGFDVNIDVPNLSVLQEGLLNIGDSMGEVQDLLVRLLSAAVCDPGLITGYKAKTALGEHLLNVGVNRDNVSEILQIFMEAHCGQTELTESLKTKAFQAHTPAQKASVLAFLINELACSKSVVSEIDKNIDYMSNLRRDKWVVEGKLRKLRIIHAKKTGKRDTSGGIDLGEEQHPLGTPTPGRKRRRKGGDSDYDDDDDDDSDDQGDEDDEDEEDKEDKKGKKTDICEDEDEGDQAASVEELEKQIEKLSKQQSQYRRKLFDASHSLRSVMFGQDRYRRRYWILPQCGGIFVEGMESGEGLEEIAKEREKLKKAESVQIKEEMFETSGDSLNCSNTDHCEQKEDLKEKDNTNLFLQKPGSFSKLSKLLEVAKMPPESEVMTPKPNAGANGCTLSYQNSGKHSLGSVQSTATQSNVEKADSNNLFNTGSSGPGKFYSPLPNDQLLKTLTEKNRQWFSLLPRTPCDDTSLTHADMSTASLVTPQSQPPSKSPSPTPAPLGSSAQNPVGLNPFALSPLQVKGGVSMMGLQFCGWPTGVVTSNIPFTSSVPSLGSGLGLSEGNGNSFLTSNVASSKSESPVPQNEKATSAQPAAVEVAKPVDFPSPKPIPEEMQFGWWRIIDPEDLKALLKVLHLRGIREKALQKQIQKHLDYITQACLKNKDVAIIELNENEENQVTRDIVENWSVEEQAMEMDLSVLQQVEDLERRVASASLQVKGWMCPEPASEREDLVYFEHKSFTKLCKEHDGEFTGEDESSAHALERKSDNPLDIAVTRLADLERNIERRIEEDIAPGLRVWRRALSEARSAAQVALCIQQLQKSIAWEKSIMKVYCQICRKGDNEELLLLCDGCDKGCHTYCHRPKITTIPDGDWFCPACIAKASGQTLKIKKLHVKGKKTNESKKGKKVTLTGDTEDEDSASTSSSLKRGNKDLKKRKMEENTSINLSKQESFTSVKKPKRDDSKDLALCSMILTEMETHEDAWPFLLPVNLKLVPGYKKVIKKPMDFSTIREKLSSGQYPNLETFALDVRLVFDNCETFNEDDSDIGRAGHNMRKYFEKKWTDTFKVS
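AlphaScreen luminescence quantifies BAZ2B engagement of H3K14Ac peptide; the protein and biotinylated peptide are both at 50 nM final, buffer PBS pH 7.4 with 0.01% Tween-20, all steps at room temperature.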
PLK1 PBD block: qHTS for Inhibitors of PLK1-PDB (polo-like kinase 1 - polo-box domain): Primary Screen; Plk1 PBD binding of FITC phosphopeptide, fluorescence polarization; 360,000 tested, 2.8% active; Potency, µM, for inactives: max response, negative = inhibition, usual class: inhibitors; AID 720504, 2013; Serine/threonine-protein kinase PLK1 (Homo sapiens), P53350; further: series mostly up to about 57 µM; on the % scale 0 is the no-effect control and ±100 the full control effect; nearly all actives have a fitted effect of over 65% in size
JMJD2A Tudor: qHTS Assay for Inhibitors of JMJD2A-Tudor Domain | 390,000 tested, 4.4% active | AID 504339, 2011 | AlphaScreen JMJD2A-Tudor / H3K4me3 peptide binding | Potency, µM (top dose mostly 114 µM), without a hit: at the highest dose activity change, negative = inhibition, hits mostly inhibitors; further: on the % scale 0 is the no-effect control and ±100 the full control effect; nearly all actives have a fitted effect of over 50% in size
G9a block: qHTS Assay for Inhibitors of Histone Lysine Methyltransferase G9a; 350,000 tested, 8.8% active; Potency, µM (top dose mostly 102 µM), inactives show top-dose activity, negative = inhibition, actives largely listed as inhibitors; G9a H3K9 monomethylation, AlphaScreen, 2 h; further: on the % scale 0 is the no-effect control and ±100 the full control effect; nearly all actives have a fitted effect of over 75% in size
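Enzyme 20 nM + cpd, 15 min RT; add b-H3K9 pep 500 nM / SAM 20 uM; 2 h RT; anti-H3K9me1 Ab 0.5 ug/mL + SA donor / anti-rabbit acceptor beads 20 ug/mL each, 10 min; AlphaScreen read.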
Sfp inh: qHTS Assay for Inhibitors of Bacillus subtilis Sfp phosphopantetheinyl transferase (PPTase) | 4'-phosphopantetheinyl transferase ffp (Bacillus subtilis), Q9F4F7 | Biochemical Sfp PPTase activity, qHTS | Potency, µM, for the others: largest response in the series, negative = inhibition, hits mostly inhibitors | 310,000 tested, 3.5% active;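 further: the enzyme is Sfp with the accession as filed and its product quenches rhodamine fluorescence; 0% = enzyme reaction without inhibitor and -100% = no enzyme wells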
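Fluorescence-quenching assay: 15 nM Sfp-PPTase preincubated 15 min at room temperature with compound, then 5 uM rhodamine-CoA and 12.5 uM BHQ-2-labelled YbbR peptide added. Fluorescence (ex 525/em 598 nm) read at start and after 30 min; difference gives rate.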
The depositor's hits bear a star; ? = inconclusive; nt = no result given; ! = not confirmed by another sample; [ ] = remark or other dose. The call rests on the fitted dose curve; in most records, active means well fitted curve in the direction sought with a large enough effect; inconclusive means small, poorly fitted or top-dose-only effect, or another doubt; inactive means no such curve, though single readings can be large; an effect the other way counts as inactive or inconclusive. Potency means the concentration at half of the fitted maximal effect.

SMILES | HP1b binding inh | BAZ2B block | PLK1 PBD block | JMJD2A Tudor | G9a block | Sfp inh
CCOC(=O)N1CCc2c(sc3c2C(=O)NC(c2ccc(C(=O)OC)cc2)N3)C1 (centres undefined) | 27.9% | 1.5% | nt | -6.2% | 10.2%[59 µM] | nt
CCOC(=O)c1c(NC(=O)/C=C/c2ccc(OCC)cc2)sc2c1CCCC2 | 56.8% | 13.0% | nt | 20.1% | 13.4%[59 µM] | nt
CCOC(=O)C1CCCN(c2nc3c(S(=O)(=O)c4ccc(CC)cc4)nnn3c3ccsc23)C1 (centres undefined) | 21.6% | -14.8% | nt | -12.8% | -23.7%[59 µM] | nt
CO/N=C(/C(=O)N[C@@H]1C(=O)N2C(C(=O)O)=CCS[C@H]12)c1cnc(N)s1 | nt | 6.5% | nt | nt | nt | 79.4µM*
Cc1cccc(C(=O)Nc2ccc(C(=O)OCc3cc(=O)n4nc(C5CC5)sc4n3)cc2)c1 | 13.7% | -11.3% | nt | -29.8% | -0.8%[59 µM] | nt
CC[C@H](C(=O)[C@H](C)[C@H](O)[C@H](C)CCc1ccc(C)c(O)c1C(=O)O)[C@H]1O[C@](CC)([C@@H]2CC[C@@](O)(CC)[C@H](C)O2)C[C@H]1C | nt | nt | nt | nt | 20.2%[21.5 µM] | 1.6%
Cc1c(C(c2ccccc2Br)c2c(C)n(C)n(-c3ccccc3)c2=O)c(=O)n(-c2ccccc2)n1C | 21.7% | -17.7% | -3.3% | -13.4% | -28.2% | 23.5%
CCOC(=O)C(=O)Nc1nc(-c2ccc3c(c2)CCN3C(=O)C2CC2)c(C)s1 | 13.6% | ? | -25.2% | -18.9% | 50.1µM* | -9.3%
CC(=O)Nc1cccc(NC(=S)Nc2ccc(F)c(Cl)c2)c1 | 12.5% | -19.6% | 29.9µM* | -33.8% | ? | 35.5µM*
Cc1cccc(NC(=S)NNC(=O)c2ccccc2Br)c1 | 4.9% | 12.2% | -18.4% | -14.9% | 5.01µM* | -4.0%
CCn1c(COc2ccc(C)cc2)nnc1SCc1ccc(C#N)cc1 | 23.2% | 6.3% | -1.6% | -6.6% | nt | -5.2%
Cc1nc2cnc(N3CCN(C)CC3)nc2n(-c2ccccc2)c1=O | nt | nt | nt | nt | 9.4%[0.501 µM] | 19.9%
Cc1oc(-c2ccc(Cl)cc2)nc1CN1CCCC(C(=O)NCc2ccccc2)C1 (centres undefined) | 4.5% | -37.2% | nt | -32.0% | -0.1%[59 µM] | nt
CCOC(=O)N1CCN(CCC(=O)Nc2cc(C)ccc2C)CC1 | ? | -10.5% | 3.9% | 2.3% | 50.1µM*! | 1.0%
C[C@H]1CN([C@@H](C)CO)C(=O)CCCn2nncc2CO[C@H]1CN(C)C(=O)c1ccc2ccn(C)c2c1 | nt | nt | -21.2% | nt | nt | nt
COc1ccc(Cc2cc(NCc3ccccc3)c3ncn(C(C)C)c3c2)cc1 | -36.3% | nt | 6.9% | 39.8µM* | nt | nt
Cc1cccnc1C1=NOC(Cc2ccccc2)C(=O)N1CCOc1ccc(F)cc1 (centres undefined) | nt | nt | 8.8% | nt | nt | nt
CO[C@@H]1COC(=O)C/C=C\[C@H](C)COC(=O)[C@H](Cc2ccccc2)NC(=O)C/C=C\[C@H]1C | nt | nt | nt | nt | nt | 6.7%
CCCn1c(N)c(C(=O)CSc2nc(C)nc3sc(C)c(C)c23)c(=O)[nH]c1=O | 29.9% | -11.4% | ? | -15.8% | 22.4µM* | nt
S=c1[nH]nc(COc2ccc(Cl)cc2)n1Cc1ccco1 | ? | ? | ? | ? | 3.55µM* | -4.4%
CN(C)c1ccc(NC(=O)c2cnsn2)cc1 | -5.8% | -19.5% | -12.3% | ? | 50.1µM* | -5.0%
O=C1CC(c2ccco2)CC2=C1C(c1ccc(O)cc1)n1nc(C(F)(F)F)nc1N2 (centres undefined) | ? | nt | nt | 56.2µM* | nt | nt
COc1cccc(NC(=O)CN(C)C(=O)/C=C/c2ccc3ccccc3n2)c1 | 3.7% | 8.3% | 0.5% | -10.1% | 0.8%[59 µM] | nt
CCOC(=O)C1CCN(C(=O)c2ccc(S(=O)(=O)Nc3ccccc3Cl)cc2)CC1 | 28.5% | 25.1% | -7.0% | -7.6% | -39.0% | nt
COc1ccc(NC(=O)CN(C)C(=O)c2cccc(Oc3ccccc3)c2)cc1 | 22.6% | 1.8% | -13.3% | -22.0% | ? | nt
SMILES | HP1b binding inh | BAZ2B block | PLK1 PBD block | JMJD2A Tudor | G9a block | Sfp inh
O=C(COC(=O)CCc1nc2ccccc2s1)Nc1ncc(Cl)cc1Cl | 20.6% | ? | -10.5% | -22.6% | 44.7µM* | 1.7%
O=C(Nc1ccc(OCc2cc(=O)n3c4c(sc3n2)CCCC4)cc1)c1ccc(F)cc1 | 52.9% | 5.1% | nt | 10.3% | -3.9%[59 µM] | nt
COc1ccccc1CNCC(=O)Nc1ccc(N2CCOCC2)cc1 | 8.3% | 50.1µM* | ? | 39.8µM* | 4.47µM* | -8.4%
OCCN1CCN(c2nccn3ccnc23)CC1 | nt | nt | -5.7% | nt | nt | nt
COc1ccc(N2CCN(Cc3cc4c(cc3O)CCC4)CC2)cc1 | -52.8% | 31.6µM* | 1.0% | 15.8µM* | ? | -19.2%
COc1cc(S(=O)(=O)Nc2ccc(C(=O)NCC(=O)O)cc2)ccc1NC(C)=O | 29.1% | -13.2% | -0.5% | 2.8% | 50.1µM* | -11.8%
CCc1ccc2c(c1)NC(c1ccc(OC)cc1)=NC(c1ccncc1)=N2 | ? | ? | nt | 50.1µM* | -8.1%[59 µM] | nt
COc1cc(C(=S)N2CCC(C)CC2)ccc1O | -24.8% | -26.0% | 23.8µM* | -23.3% | 7.94µM* | 44.7µM*
COc1ccc(OC)c(NC(=O)c2ccc(-c3nc(CSc4ccccc4)c(C)o3)cc2)c1 | 33.2% | ? | nt | -20.7% | ? | nt
Cc1ccc(-c2nnc(-c3ccc(NC(=O)c4ccco4)cc3)o2)cc1 | 12.6% | 2.9% | -7.8% | -29.7% | 8.4%[12.7 µM] | -2.0%
CCOC(=O)CN1C2=NCCN2c2ccccc21 | 26.5% | -3.7% | 1.5% | -4.3% | -9.5%[59 µM] | -81.1%
O=C(NC(NNc1ccc([N+](=O)[O-])cc1)(C(F)(F)F)C(F)(F)F)c1ccc(Cl)cc1 | -31.7% | -38.9% | -26.4% | ? | 39.8µM* | -10.5%
N#CCCn1cnc2c(=S)nc[nH]c21 | 6.6% | -33.1% | -10.7% | 35.5µM* | ? | ?
